SMILES strings stand for the structures. A number with no mark means an inactive call. Inconclusive results are not listed. Active and inactive are the calls of the source. Unless noted, calls come from the whole dose curve; as a rule, active = well fitted curve in either direction with a large enough effect (not every such curve was filed as active); inconclusive = small, poorly fitted or top-dose-only effect, or another doubt; inactive = flat fitted curve, though single readings scatter.

This note sets out measurements from PubChem BioAssay (NCATS).

Assay [1] addresses Lysosomal acid glucosylceramidase (Homo sapiens) (UniProt P04062). The assay can be described thus: Glucocerebrosidase-p2 (AID 348; in the data active = potency below about 10 µM; note: potency is the fitted concentration of half-maximal effect). The following applies: purified GBA, blue fluorogenic substrate, 40 min. In short, it runs like this:
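Compounds titrated from 0.6 nM upwards against 0.2 nM enzyme in pH 5.9 citric acid/KH2PO4, taurocholate, tween-20; blue fluorogenic substrate 80 uM, 40 min room temperature, stopped and read Ex 365/Em 440 for AC50.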

Assay [2] in a line: AP1 Signaling Pathway (AID 357). Note: % is set by controls: 0 for no effect and ±100 for the full control effect. The note with it: ME-180 AP-1-bla reporter, EGF-induced, beta-lactamase ratio, 5 h; at 7.69 µM (top of the series) unless noted. The method, boiled down: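 First, ME-180 AP-1-bla cells were cultured overnight at 37 °C in low-serum Opti-MEM. Next, titrated compounds with EC50 EGF were incubated 5 hours. Finally, CCF4 was added for 2.5 hours and the 460/530 nm ratio recorded.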

Assay [3] addresses Cytochrome P450 1A2 (Homo sapiens) (UniProt P05177). In words: p450-cyp1a2 (AID 410; calls by dose curve; note: potency is the fitted concentration of half-maximal effect). The note with it: recombinant CYP1A2, luciferin-ME demethylation, luminescence; series mostly up to 11.4 µM. In short, it runs like this:
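Luminescent readout of luciferin formed from Luciferin-ME by human CYP1A2; data normalized against complete inhibition by 57 uM furafylline. Enzyme 20nM, substrate 100uM at Km, 100mM KPO4 buffer, 60 min reaction at room temperature.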

Assay [4] in a line: Stat Signaling Pathway (AID 446).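 Note: ME-180 cervical cancer cells given 40 pM IL-6 alongside compound; SIE-controlled beta-lactamase reporter measured as 460/530 nm FRET emission ratio; % is set by controls: 0 for no effect and ±100 for the full control effect.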 The note with it: ME-180 (cervical carcinoma) SIE beta-lactamase reporter, IL-6 stimulated, 5 h; at 7.69 µM (top of the series) unless noted. In short, it runs like this:
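ME-180 cells carrying a SIE-driven beta-lactamase reporter are stimulated with 40 pM IL-6 for 5 h at 37C in the presence of compound. The 460/530 nm FRET substrate ratio is read after 2.5 h at RT. Data are normalised to 300 pM IL-6 and to 125 nM JAK inhibitor controls.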

In assay [5] the target is Glucocorticoid receptor (Homo sapiens) (UniProt P04150). The assay can be described thus: GR-GFP Redistribution (AID 450;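 active = compounds whose dose series gives a full or clear partial fitted curve of increased nuclear translocation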; note: potency is the fitted concentration of half-maximal effect). The following applies: U2OS GR-GFP nuclear translocation, laser cytometry, 2 h.
Assay [6] shares this target. In words: GR-EFC Redistribution (AID 451; calls by dose curve; note: potency is the fitted concentration of half-maximal effect). The following applies: CHO-K1 GR-EFC translocation, beta-gal luminescence, 2 h. The method, boiled down: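 Translocation of GR-ED fusion to nuclear EA restores b-gal, read by luminescence after 1 h room-temperature detection. Engineered CHO-K1 biosensor cells, 1,000/well, exposed 2 h at 37 C to titrations up to 46 uM final.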

Assay [7] addresses Mitogen-activated protein kinase 10 (Mus musculus) (UniProt Q61831). The assay can be described thus: JNK3 AlphaScreen Assay (AID 530).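 Note: kinase came from lysate of stimulated human HepG2 cells; signal reports phosphorylation of biotinylated GST-cJun 1-79 at Ser73 with 10 µM ATP; % is set by controls: 0 for no effect and ±100 for the full control effect.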 The following applies: JNK3 lysate, c-Jun phosphorylation; series mostly up to 11.4 µM. In short, it runs like this:
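Compound titrations were preincubated 15 minutes at room temperature with substrate, antibody and pre-activated JNK3-containing HepG2 lysate. Reactions were started with 10 uM ATP and stopped with EDTA-containing bead buffer for AlphaScreen detection.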
On the technique in general: In Alpha technology, singlet oxygen from a donor bead excites a nearby acceptor bead.

The target in assay [8] is 3',5'-cyclic-AMP phosphodiesterase 4B (Homo sapiens) (UniProt Q07343). The assay can be described thus: qHTS Assay for Inhibitors of PDE-IV (AID 607; active = well fitted activation curve with a large enough effect in the main read-out, with a control signal flat, not every such curve was filed as active; note: % of control where 0% means no effect). The note with it: HEK293 ACTOne CNG channel cells, membrane potential fluorescence; series mostly up to 22.9 µM. In short, it runs like this: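 HEK293 ACTOne cells with CNG channel (1000/well), endogenous PDE4; membrane potential dye, compounds up to 22.9 uM final. Fluorescence Ex 535/Em 590; RO 20-1724 (100 uM final) as reference.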
On the technique in general: In qHTS, concentration-response curves come from the screen itself.

Assay [9] addresses Cytochrome P450 2C9 (Homo sapiens) (UniProt P11712). In words: qHTS Assay for Inhibitors and Substrates of Cytochrome P450 2C9 (AID 883; active = well fitted curve in the direction sought with a large enough effect; an effect the other way counts as inactive or inconclusive; note: nearly all actives have a fitted effect of over 60% in size; note: potency is the fitted concentration of half-maximal effect; for activity change, negative = inhibition: % is set by controls: 0 for no effect and ±100 for the full control effect). The following applies: recombinant CYP2C9, luciferin-H luminescence, 60 min; series mostly up to 11.4 µM. The method, boiled down: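 Luminescent read-out of deoxyluciferin hydroxylation, normalized to 57uM sulphaphenazole (AC100). Reaction: 10nM enzyme, 100uM Luciferin-H (equal to KM), 25mM KPO4, 10 min compound preincubation, then 60 min with NADPH regeneration, both at 37C.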

The target in assay [10] is Cytochrome P450 3A4 (Homo sapiens) (UniProt P08684). In words: qHTS Assay for Activators of Cytochrome P450 3A4 (AID 885; active = well fitted curve in the direction sought with a large enough effect; an effect the other way counts as inactive or inconclusive; note: nearly all actives have a fitted effect of over 65% in size). The note with it: recombinant CYP3A4, Luciferin-PPXE luminescence, 60 min; series mostly up to 11.4 µM. In short, it runs like this:
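Human CYP3A4 (20 nM) with Luciferin-PPXE at 25 uM (its KM) in 200 mM KPO4; 10 min compound preincubation, then NADPH regeneration and 60 min reaction at RT. Luciferin read by luminescence; normalized to 57 uM ketoconazole full inhibition.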

For assay [11], the target named is Cytochrome P450 2C19 (Homo sapiens) (UniProt P33261). The assay can be described thus: qHTS Assay for Inhibitors and Substrates of Cytochrome P450 2C19 (AID 899; active = well fitted curve in the direction sought with a large enough effect; an effect the other way counts as inactive or inconclusive; note: potency is the fitted concentration of half-maximal effect; nearly all actives have a fitted effect of over 60% in size). The following applies: recombinant CYP2C19, luciferin-H EGE luminescence; series mostly up to 11.4 µM. The method, boiled down:
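Luminescence readout of luciferin formed from 10uM Luciferin-H EGE (KM level) by 5 nM CYP2C19 in 50mM KPO4. 60 min NADPH-driven reaction at 37C after 10 min compound preincubation; data scaled to 57uM ketoconazole inhibition.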

In assay [12] the target is Cytochrome P450 3A4 (Homo sapiens) (UniProt P08684). The assay can be described thus: qHTS Assay for Inhibitors and Substrates of Cytochrome P450 3A4 (AID 884; active = well fitted curve in the direction sought with a large enough effect; an effect the other way counts as inactive or inconclusive; note: potency is the fitted concentration of half-maximal effect; nearly all actives have a fitted effect of over 50% in size). The following applies: recombinant CYP3A4, Luciferin-PPXE luminescence; series mostly up to 57.1 µM. The method, boiled down:
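20 nM human CYP3A4 with 25 uM Luciferin-PPXE (at KM) in 200 mM KPO4, preincubated 10 min with compound; NADPH regeneration started a 60 min RT reaction. Luciferin detected by luminescence, normalized to 57 uM ketoconazole as full inhibition.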

Assay [13] has as its target Cytochrome P450 2D6 (Homo sapiens) (UniProt P10635). The assay can be described thus: qHTS Assay for Inhibitors and Substrates of Cytochrome P450 2D6 (AID 891; active = well fitted curve in the direction sought with a large enough effect; an effect the other way counts as inactive or inconclusive; note: potency is the fitted concentration of half-maximal effect; nearly all actives have a fitted effect of over 60% in size). The following applies: recombinant CYP2D6, luciferin-ME EGE luminescence; series mostly up to 11.4 µM. The method, boiled down: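 Human CYP2D6 (5 nM) with 30 uM Luciferin-ME EGE (at Km) in 100 mM KPO4, compound preincubated 10 min, then NADPH regeneration system for 60 min at room temperature. Luciferin read by luminescence; normalized to 1.43 uM quinidine.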

3',5'-cyclic-AMP phosphodiesterase 4B (Homo sapiens), sequence (Q07343 whole entry, looked up): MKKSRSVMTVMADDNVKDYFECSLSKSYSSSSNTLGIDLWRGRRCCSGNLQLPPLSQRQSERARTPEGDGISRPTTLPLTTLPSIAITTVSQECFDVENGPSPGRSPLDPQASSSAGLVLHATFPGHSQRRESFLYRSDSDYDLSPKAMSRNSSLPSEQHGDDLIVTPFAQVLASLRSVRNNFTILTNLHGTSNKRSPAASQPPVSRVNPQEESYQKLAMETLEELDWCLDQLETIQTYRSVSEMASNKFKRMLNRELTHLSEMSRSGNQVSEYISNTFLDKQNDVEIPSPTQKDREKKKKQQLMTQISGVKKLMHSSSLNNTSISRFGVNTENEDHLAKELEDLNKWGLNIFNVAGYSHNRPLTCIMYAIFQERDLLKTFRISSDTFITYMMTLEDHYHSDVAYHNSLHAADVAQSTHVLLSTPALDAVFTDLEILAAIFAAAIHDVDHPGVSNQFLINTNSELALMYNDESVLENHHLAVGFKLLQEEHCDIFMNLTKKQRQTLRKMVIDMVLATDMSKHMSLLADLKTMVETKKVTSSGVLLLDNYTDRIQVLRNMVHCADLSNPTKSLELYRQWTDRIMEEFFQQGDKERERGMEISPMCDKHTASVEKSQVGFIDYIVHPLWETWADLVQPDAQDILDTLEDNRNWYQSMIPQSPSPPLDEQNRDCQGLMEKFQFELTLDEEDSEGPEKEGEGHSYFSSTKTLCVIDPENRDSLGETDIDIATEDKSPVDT
Glucocorticoid receptor (Homo sapiens), sequence (P04150 whole entry, looked up, the tested form may be a part): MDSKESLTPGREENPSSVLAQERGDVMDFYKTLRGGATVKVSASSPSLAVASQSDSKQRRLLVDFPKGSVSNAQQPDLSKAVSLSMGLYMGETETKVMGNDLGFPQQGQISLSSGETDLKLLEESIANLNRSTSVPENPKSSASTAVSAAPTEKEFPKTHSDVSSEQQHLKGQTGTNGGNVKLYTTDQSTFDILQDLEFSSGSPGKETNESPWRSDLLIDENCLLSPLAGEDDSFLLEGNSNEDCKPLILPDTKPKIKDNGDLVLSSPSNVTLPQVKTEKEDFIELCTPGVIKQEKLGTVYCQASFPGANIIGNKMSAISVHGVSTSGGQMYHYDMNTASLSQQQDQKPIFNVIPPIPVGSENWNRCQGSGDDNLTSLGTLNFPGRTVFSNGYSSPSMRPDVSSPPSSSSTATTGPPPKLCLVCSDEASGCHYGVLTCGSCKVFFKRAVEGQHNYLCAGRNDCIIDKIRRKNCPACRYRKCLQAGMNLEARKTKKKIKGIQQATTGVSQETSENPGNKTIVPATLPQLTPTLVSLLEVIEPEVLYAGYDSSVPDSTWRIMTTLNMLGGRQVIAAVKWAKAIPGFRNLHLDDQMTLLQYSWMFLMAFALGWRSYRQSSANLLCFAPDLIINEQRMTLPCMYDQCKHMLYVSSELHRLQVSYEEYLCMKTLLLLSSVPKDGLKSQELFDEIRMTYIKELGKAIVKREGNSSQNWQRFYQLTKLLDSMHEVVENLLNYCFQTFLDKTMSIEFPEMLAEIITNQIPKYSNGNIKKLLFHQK
Lysosomal acid glucosylceramidase (Homo sapiens), sequence (P04062 whole entry, looked up): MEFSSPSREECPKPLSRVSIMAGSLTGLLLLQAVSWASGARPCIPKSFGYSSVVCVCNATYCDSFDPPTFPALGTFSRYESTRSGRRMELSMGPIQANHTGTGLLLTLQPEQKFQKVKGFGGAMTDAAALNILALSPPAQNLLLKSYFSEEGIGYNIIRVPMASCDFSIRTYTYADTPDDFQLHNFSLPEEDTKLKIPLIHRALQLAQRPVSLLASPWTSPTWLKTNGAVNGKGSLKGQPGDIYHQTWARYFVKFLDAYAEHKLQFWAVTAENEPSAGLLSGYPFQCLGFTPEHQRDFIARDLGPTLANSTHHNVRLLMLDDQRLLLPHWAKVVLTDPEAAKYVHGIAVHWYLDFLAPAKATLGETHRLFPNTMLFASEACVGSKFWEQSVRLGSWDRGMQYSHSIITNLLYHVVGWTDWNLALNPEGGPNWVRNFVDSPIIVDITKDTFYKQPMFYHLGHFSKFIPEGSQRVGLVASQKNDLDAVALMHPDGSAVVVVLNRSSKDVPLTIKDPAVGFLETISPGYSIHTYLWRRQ
Cytochrome P450 1A2 (Homo sapiens), sequence (P05177 whole entry, looked up): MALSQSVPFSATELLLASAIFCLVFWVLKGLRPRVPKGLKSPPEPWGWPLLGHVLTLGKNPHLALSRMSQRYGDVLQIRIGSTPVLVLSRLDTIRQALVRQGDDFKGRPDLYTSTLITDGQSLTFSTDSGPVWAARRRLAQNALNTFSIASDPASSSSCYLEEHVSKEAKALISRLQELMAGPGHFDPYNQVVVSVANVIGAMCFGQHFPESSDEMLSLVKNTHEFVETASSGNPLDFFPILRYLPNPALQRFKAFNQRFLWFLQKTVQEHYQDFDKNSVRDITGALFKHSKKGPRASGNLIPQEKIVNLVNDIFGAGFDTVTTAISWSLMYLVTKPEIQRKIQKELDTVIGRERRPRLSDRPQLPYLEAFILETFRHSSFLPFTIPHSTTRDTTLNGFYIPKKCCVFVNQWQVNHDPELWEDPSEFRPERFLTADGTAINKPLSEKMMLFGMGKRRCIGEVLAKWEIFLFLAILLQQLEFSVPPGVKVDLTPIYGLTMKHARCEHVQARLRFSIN
Cytochrome P450 2C19 (Homo sapiens), sequence (P33261 whole entry, looked up): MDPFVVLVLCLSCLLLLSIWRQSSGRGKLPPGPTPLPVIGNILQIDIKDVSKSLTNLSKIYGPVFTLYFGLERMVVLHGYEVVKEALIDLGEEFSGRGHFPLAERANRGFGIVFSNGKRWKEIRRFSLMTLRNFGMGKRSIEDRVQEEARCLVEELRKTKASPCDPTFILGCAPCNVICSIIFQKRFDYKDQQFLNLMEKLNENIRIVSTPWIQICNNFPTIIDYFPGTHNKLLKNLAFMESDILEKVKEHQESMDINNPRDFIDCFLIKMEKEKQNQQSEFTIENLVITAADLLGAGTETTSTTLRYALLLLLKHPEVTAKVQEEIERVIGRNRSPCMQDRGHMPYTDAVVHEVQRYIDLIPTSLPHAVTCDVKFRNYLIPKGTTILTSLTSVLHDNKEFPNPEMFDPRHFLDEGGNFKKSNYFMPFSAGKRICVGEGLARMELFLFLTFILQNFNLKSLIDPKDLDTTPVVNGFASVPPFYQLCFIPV
Cytochrome P450 2C9 (Homo sapiens), sequence (P11712 whole entry, looked up): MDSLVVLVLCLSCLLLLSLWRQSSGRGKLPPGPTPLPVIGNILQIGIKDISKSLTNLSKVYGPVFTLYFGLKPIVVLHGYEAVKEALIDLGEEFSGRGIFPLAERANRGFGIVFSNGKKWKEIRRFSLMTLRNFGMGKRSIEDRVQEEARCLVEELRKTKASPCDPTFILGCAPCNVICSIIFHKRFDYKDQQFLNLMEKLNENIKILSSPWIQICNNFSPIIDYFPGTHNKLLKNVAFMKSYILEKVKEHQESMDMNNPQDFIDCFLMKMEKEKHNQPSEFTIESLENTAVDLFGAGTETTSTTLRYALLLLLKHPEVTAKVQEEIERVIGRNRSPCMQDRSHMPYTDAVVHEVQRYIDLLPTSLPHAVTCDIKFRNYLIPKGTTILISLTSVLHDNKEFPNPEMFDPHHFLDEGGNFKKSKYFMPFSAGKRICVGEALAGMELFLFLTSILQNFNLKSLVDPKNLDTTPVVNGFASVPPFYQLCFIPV
Cytochrome P450 2D6 (Homo sapiens), sequence (P10635 whole entry, looked up): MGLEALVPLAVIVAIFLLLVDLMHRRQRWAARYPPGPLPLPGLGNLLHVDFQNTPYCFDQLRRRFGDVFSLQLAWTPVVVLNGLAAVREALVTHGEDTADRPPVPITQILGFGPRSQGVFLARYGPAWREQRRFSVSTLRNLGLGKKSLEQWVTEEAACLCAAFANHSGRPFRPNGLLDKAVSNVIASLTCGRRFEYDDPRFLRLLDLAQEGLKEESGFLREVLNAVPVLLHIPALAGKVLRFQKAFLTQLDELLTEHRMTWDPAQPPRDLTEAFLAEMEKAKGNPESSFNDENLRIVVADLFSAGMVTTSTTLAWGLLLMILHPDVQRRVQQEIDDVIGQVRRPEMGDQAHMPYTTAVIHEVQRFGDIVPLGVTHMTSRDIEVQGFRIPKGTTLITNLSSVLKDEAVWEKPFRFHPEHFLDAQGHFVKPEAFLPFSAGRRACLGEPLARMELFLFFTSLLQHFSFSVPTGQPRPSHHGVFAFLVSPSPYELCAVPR
Cytochrome P450 3A4 (Homo sapiens), sequence (P08684 whole entry, looked up): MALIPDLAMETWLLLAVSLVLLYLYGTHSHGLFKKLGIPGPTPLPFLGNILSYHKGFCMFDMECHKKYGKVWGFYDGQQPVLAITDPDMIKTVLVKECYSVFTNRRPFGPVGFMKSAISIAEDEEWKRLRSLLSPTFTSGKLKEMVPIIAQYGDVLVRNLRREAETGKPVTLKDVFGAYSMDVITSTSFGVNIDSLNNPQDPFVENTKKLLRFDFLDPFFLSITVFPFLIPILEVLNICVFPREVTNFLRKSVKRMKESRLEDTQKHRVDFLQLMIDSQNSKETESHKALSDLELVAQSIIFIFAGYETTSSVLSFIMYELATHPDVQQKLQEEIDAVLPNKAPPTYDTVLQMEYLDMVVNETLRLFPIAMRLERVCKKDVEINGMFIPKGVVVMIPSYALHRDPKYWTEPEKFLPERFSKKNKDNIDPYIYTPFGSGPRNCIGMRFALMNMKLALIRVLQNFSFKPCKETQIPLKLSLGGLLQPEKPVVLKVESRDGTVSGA

Regarding `O=C1c2ccccc2C(=O)N1C[C@]1(C(=O)O)NCCS1(=O)=O`, the results for the Potency in assay [1], in [5] and in assay [6] were greater than 11.4 µM, greater than 46 µM and greater than 9.22 µM, respectively. Besides, the figures for the activity change, negative = inhibition in [2] and in assay [3] were -0.765% and -5.5% [at 2.29 µM], respectively. Moreover, the activity, negative = inhibition in assay [4] is -1.43%. Besides, the Potency entry in assay [7] and in assay [8] was “inactive” in each case.
Turning to `OCCN(CCO)c1ncnc2nc[nH]c12`, the Potency in assay [1] is greater than 11.4 µM; in [5] it was greater than 46 µM; in assay [6], greater than 9.22 µM. Also, the activity change, negative = inhibition in assay [2] was -2.15%. The Potency result in [3], in assay [7] and in assay [8] was “inactive” throughout. In [4], the activity, negative = inhibition is -0.624%.
For `O=C(O)c1cccc(OCCO)c1`, the figures for the Potency in assay [1], in assay [5] and in assay [6] were greater than 11.4 µM, greater than 46 µM and greater than 9.22 µM, respectively. The activity change, negative = inhibition in assay [2] was 7.9%. Further, the Potency result in assay [3], in assay [7] and in assay [8] was “inactive” in each case. In addition, in assay [4], the activity, negative = inhibition was 13.6%.
On to `COc1ccc2c(Cc3c4ccccc4cc4ccccc34)cncc2c1O`, for which the Potency was greater than 11.4 µM in assay [1]; 126 nM (active) in [3]; greater than 46 µM in assay [5]; greater than 9.22 µM in assay [6]; 2.51 µM (active) in assay [11]. For the same molecule, the activity change, negative = inhibition in assay [2] was 9.25%. For the same molecule, the activity, negative = inhibition in assay [4] was -0.764%. The Potency result in [7], in assay [8], in assay [9] and in assay [10] was “inactive” throughout.
Consider `CCOC(=O)c1cnc(N(C)C)nc1SC(=N)N`, for which the Potency was greater than 11.4 µM in assay [1], greater than 46 µM in assay [5] and greater than 9.22 µM in assay [6]. Further, the activity change, negative = inhibition in [2] was -8.3%; in [3], -22.6% [at 2.29 µM]. In addition, in [4], the activity, negative = inhibition was -0.214%. Besides, the Potency result in assay [7] and in assay [8] was “inactive” throughout.
As to `O=C(O)Cn1ccnc1[N+](=O)[O-]`, the Potency in assay [1] is greater than 11.4 µM; in assay [5], greater than 46 µM; in [6], greater than 9.22 µM. In assay [2], the activity change, negative = inhibition was 9.71%. Further, the Potency entry in assay [3], in [7] and in assay [8] was “inactive” throughout. In addition, the activity, negative = inhibition in assay [4] was 6.87%.
For `O=C1C=CC(=Nc2cccc3c(N=C4C=CC(=O)O4)cccc23)O1`, the Potency is greater than 11.4 µM in [1], greater than 46 µM in assay [5] and greater than 9.22 µM in assay [6]. Moreover, the activity change, negative = inhibition in [2] was 5.25%. The Potency result in [3], in [7] and in assay [8] was “inactive” in each case. Further, in assay [4], the activity, negative = inhibition is -22.4%.
In the case of `Cc1cc2sc(C)[n+](CCCOS(=O)(=O)O)c2cc1C`, the Potency in assay [1] was greater than 11.4 µM; in [5], greater than 46 µM; in assay [6], greater than 9.22 µM. Besides, the activity change, negative = inhibition in assay [2] was -5.1%. For the same molecule, the Potency result in assay [3], in assay [7] and in assay [8] was “inactive” in each case. In [4], the activity, negative = inhibition was 1%.
Turning to `CCN(CC)CC[n+]1ccc2c(C)c3[nH]c4ccc(O)cc4c3c(C)c2c1`, the Potency in assay [1] is greater than 11.4 µM; in assay [3], 3160 nM (active); in [5], greater than 46 µM; in assay [6], greater than 9.22 µM. The activity change, negative = inhibition in assay [2] was 0.748%. Also, the activity, negative = inhibition in [4] was 26.1%. The Potency result in assay [7] and in [8] was “inactive” each time.
`c1ccc(SC(Sc2ccccc2)c2ccc3c(c2)OCO3)cc1`: the Potency is greater than 11.4 µM in assay [1]; 501 nM (active) in assay [3]; greater than 46 µM in [5]; greater than 9.22 µM in assay [6]; 3.16 µM (active) in assay [9]; 2.51 µM (active) in assay [12]. In addition, the Potency in [13] is 3.16 µM (active); in assay [11], 0.0316 µM (active). In assay [2], the activity change, negative = inhibition was -9.51%. Moreover, in assay [4], the activity, negative = inhibition is -12%. The Potency result in assay [7] and in assay [8] was “inactive” throughout.
With `C[C@@H]1c2ccccc2Cn2cc3c(c21)C(=O)c1cccc(OP(=O)(O)OCc2ccccc2)c1C3=O`, the Potency in assay [1] is greater than 11.4 µM; in [3], 3160 nM (active); in [5], greater than 46 µM; in assay [6], greater than 9.22 µM. Also, the activity change, negative = inhibition in assay [2] is -3.62%. Besides, the activity, negative = inhibition in [4] is -19.6%. For the same molecule, the Potency result in [7] and in assay [8] was “inactive” throughout.
With `OC[C@@H]1O[C@H](n2cnc3c(/C=C(\O)c4ccccc4)ncnc32)[C@H](O)[C@@H]1O`, the Potency was greater than 11.4 µM in assay [1], 501 nM (active) in [3], greater than 46 µM in assay [5] and greater than 9.22 µM in assay [6]. Also, the activity change, negative = inhibition in assay [2] was -7.91%. For the same molecule, in assay [4], the activity, negative = inhibition is -0.249%. Also, the Potency result in [7] and in assay [8] was “inactive” in each case.
Turning to `Cc1cc(=Nc2ccc3c(c2)c(N)cc(C)[n+]3C)nc(N)n1C`, the Potency in [1] is greater than 11.4 µM; in assay [5] it was greater than 46 µM; in assay [6], greater than 9.22 µM. Also, the activity change, negative = inhibition in assay [2] is -3.85%; in assay [3], -5.3% [at 2.29 µM]. Also, in assay [4], the activity, negative = inhibition was -8.63%. Further, the Potency result in assay [7] and in [8] was “inactive” each time.
Take `C/C(=N/NS(=O)(=O)c1ccc(C)cc1)P(=O)(O)O`: the Potency in assay [1] is greater than 11.4 µM; in assay [5] it was greater than 46 µM; in assay [6] it was greater than 9.22 µM. Further, in assay [2], the activity change, negative = inhibition was 1.2%. For the same molecule, the Potency result in assay [3], in assay [7] and in [8] was “inactive” each time. The activity, negative = inhibition in assay [4] is 6.08%.
With `O[C@H](CNc1ccccn1)c1ccccc1`, the Potency in assay [1] was greater than 11.4 µM; in assay [5], greater than 46 µM; in [6], greater than 9.22 µM; in assay [13], 1.58 µM (active). For the same molecule, the activity change, negative = inhibition in [2] was 1.58%. The Potency result in assay [3], in [7] and in assay [8] was “inactive” each time. Besides, the activity, negative = inhibition in assay [4] is 4.88%.
